# Measurements reported in PubChem BioAssay (NCI).
# About 79,000 compounds went through this panel and 15% of them were active in at least one assay; those are over-represented in the sample as a whole. Values without a mark were called inactive. Activity calls are given as the source filed them. Cut-off read from the data, not from the text of the source: active = growth inhibition above about 70%; inactive = the rest.
# How the values were obtained:
# [1] = NCI Yeast Anticancer Drug Screen. Data for the rad50 strain (AID 155);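 note: 0% = growth of vehicle-only cultures of the same strain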; details: S. cerevisiae rad50 strain growth inhibition, stronger effect = higher value
# How it was run: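 Yeast carrying a defined DNA repair defect were exposed to test compounds, and growth was compared with vehicle-treated controls to give percent inhibition.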
# [2] = NCI Yeast Anticancer Drug Screen. Data for the mec2-1 strain (AID 157); details: S. cerevisiae mec2-1 strain, stronger effect = higher value
# How it was run: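 Strain: mec2-1 (DNA repair/cell cycle alteration). Compound exposure, then growth measured; inhibition expressed relative to vehicle.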
# [3] = NCI Yeast Anticancer Drug Screen. Data for the sgs1 mgt1 strain (AID 161);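 note: 0% = growth of cultures given vehicle only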; details: S. cerevisiae sgs1 mgt1 strain, stronger effect = higher value
# How it was run: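 Inhibition of yeast growth, normalised to vehicle-treated controls, is reported for a strain bearing genetic alterations in DNA damage repair.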
# [4] = NCI Yeast Anticancer Drug Screen. Data for the cln2 rad14 strain (AID 165);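 note: 0% = growth equal to vehicle treated cultures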; details: S. cerevisiae cln2 rad14 strain, stronger effect = higher value
# How it was run: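 Compounds are applied to the cln2 rad14 yeast strain, and growth is then compared with that of vehicle-treated cultures to give inhibition.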
# [5] = NCI Yeast Anticancer Drug Screen. Data for the bub3 strain (AID 167); details: S. cerevisiae bub3 mutant strain, stronger effect = higher value
# How it was run: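 Compounds were applied to a genetically altered yeast strain carrying a cell-cycle control defect. Growth inhibition was scored against vehicle-treated controls.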
# [6] = NCI Yeast Anticancer Drug Screen. Data for the mlh1 rad18 strain (AID 175); details: S. cerevisiae mlh1 rad18 strain growth inhibition, stronger effect = higher value
# How it was run: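 Read-out is yeast growth inhibition, calculated against vehicle-only controls. The compound was applied to a strain engineered with DNA damage repair alterations.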
# [7] = at 5.0 µM (retest, dose inferred, filed as 0.5)
# [8] = at 50.0 µM (retest, dose inferred, filed as 5.0)
SMILES,"growth inhibition [1, 7]","growth inhibition [1, 8]",growth inhibition ([1]; at 50.0 µM),"growth inhibition [2, 7]","growth inhibition [2, 8]",growth inhibition ([2]; at 50.0 µM),"growth inhibition [3, 7]","growth inhibition [3, 8]",growth inhibition ([3]; at 50.0 µM),"growth inhibition [4, 7] [%]","growth inhibition [4, 8]",growth inhibition ([4]; at 50.0 µM),"growth inhibition [5, 7] [%]","growth inhibition [5, 8]",growth inhibition ([5]; at 50.0 µM),"growth inhibition [6, 7]","growth inhibition [6, 8]",growth inhibition ([6]; at 50.0 µM)
O=S(=O)(Nc1ccccc1)c1ccccc1C(O)(c1ccccc1)c1ccccc1,6%,71% (active),93.6% (active),-15%,94% (active),73.1% (active),-179%,48%,92.1% (active),-2,82% (active),85.2% (active),15,96% (active),81.2% (active),-21%,92% (active),95.5% (active)
O=C(N/C(=C/c1ccc(Cl)cc1Cl)c1nc2ccccc2s1)c1ccccc1,27%,98% (active),98.6% (active),13%,98% (active),97.7% (active),56%,99% (active),98.9% (active),14,98% (active),98.1% (active),31,98% (active),98% (active),26%,98% (active),98.2% (active)
O=[N+]([O-])c1cc(NC(=S)SCc2ccccc2)ccc1Cl,92% (active),98% (active),98.8% (active),74% (active),99% (active),99.3% (active),92% (active),99% (active),99.2% (active),29,97% (active),99.1% (active),8,97% (active),99.2% (active),91% (active),99% (active),99.2% (active)
CN(C)CC(C)(CN(C)C)C(=O)/C=C/c1ccc(Cl)c(Cl)c1,27%,98% (active),99.7% (active),18%,99% (active),99.8% (active),38%,98% (active),99.8% (active),13,99% (active),99% (active),12,100% (active),99.5% (active),41%,99% (active),99.6% (active)
N#CCCN(CCC#N)Cc1cc(-c2ccccc2)ccc1O,5%,55%,87.5% (active),1%,19%,55%,-2%,59%,59.5%,-8,-8%,-14.9%,1,44%,85.2% (active),-9%,28%,82.2% (active)
OC(C1CCCCN1)C1CC(c2ccccc2)Nc2c(Cl)cc(Cl)cc21 (stereo unspecified),9%,99% (active),99.4% (active),-2%,99% (active),99.5% (active),-1%,99% (active),99.4% (active),-4,99% (active),99% (active),1,99% (active),49.5%,6%,99% (active),99.4% (active)
COc1c2c(cc3ccc(=O)oc13)C(Cl)C(Cl)O2 (stereo unspecified),7%,97% (active),77.7% (active),4%,98% (active),84.8% (active),10%,98% (active),92.8% (active),-16,97% (active),18.9%,9,98% (active),91.2% (active),14%,97% (active),97.7% (active)
Oc1ccc(-c2ccc3ccccc3c2)cc1,2%,98% (active),98.7% (active),6%,97% (active),99.3% (active),-3%,98% (active),99.2% (active),3,99% (active),98.8% (active),1,98% (active),99.2% (active),-2%,99% (active),99.1% (active)
CCCN1CSC(=S)N(CCC)C1,41%,92% (active),52.5%,48%,92% (active),77% (active),32%,99% (active),80.5% (active),66,98% (active),32.1%,34,100% (active),86.2% (active),37%,97% (active),72.8% (active)
O=c1c2[nH]c3cccc(Cl)c3c2cnn1-c1ccc(F)cc1,4%,47%,96.7% (active),2%,74% (active),97.2% (active),9%,35%,96.6% (active),2,85% (active),94.5% (active),2,53%,98% (active),-2%,79% (active),97% (active)
O=C1Oc2ccccc2C(=O)/C1=C/N1C(=O)/C(=C/c2ccc3c(c2)OCO3)SC1=S,7%,76% (active),60.9%,-7%,78% (active),47.8%,4%,66%,80.2% (active),-13,82% (active),70.5% (active),31,30%,66.3%,-4%,77% (active),44.3%
CC12CCC3C(CCC4CC(O)CCC43C)C1CC=CO2 (stereo unspecified),1%,98% (active),23.4%,32%,99% (active),50.6%,17%,99% (active),11.3%,0,99% (active),-1.5%,45,98% (active),59.4%,24%,99% (active),68.9%
